Holding throughout (assay): NCI-60 one-dose screen, 48 h (100 = growth as untreated, 0 = no growth, -100 = all killed)
What all share (conditions): 10 µM unless noted

For test [1], the system named is NCI-H23 lung.
For test [2], the system named is NCI-H226 lung.
Test [3] concerns NCI-H322M lung.
Test [4] has as its system NCI-H460 lung.
The subject of test [5] is HOP-92 NSCLC.
Test [6] deals with NCI-H522 lung.
Test [7] concerns A549/ATCC NSCLC.
For test [8], the system named is 786-0 renal.
In test [9] the test system is COLO 205 colon.

The panel holds about 83,000 compounds, 20% with a hit somewhere; the sample as a whole holds those more often.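 Results are percent growth after 48 hours of single-concentration exposure. 100 means growth as in untreated cells, lower positive values show inhibition; negative values down to -100 show cell death.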 Unmarked numbers belong to inactive results. Activity calls are given as the source filed them. The calls were made as follows: active = growth percent below 10; inactive = the rest.

On to `C=C(C)[C@@H]1CC[C@]2(C(=O)OC)CC[C@]3(C)[C@H](CC[C@@H]4[C@@](C)(CCc5nn[nH]n5)[C@H](C(=C)C)CC[C@]43C)[C@@H]12`, for which the growth in [1] is -13.8% [100 µM] (active); in [2] it was -19.9% [100 µM] (active); in [3] it was 9.71% [100 µM] (active); in test [4] it was -59.3% [100 µM] (active); in [5], -39.8% [100 µM] (active); in test [6] it was -25.3% [100 µM] (active). Besides, the growth in [7] was 2.03% [100 µM] (active); in test [8], -8.74% [100 µM] (active); in test [9], -62.9% [100 µM] (active).
As for `CC(C)[C@H]1COC(=O)N1[C@@H]1C(=O)N([C@@H](CCC(=O)N2CCN(C3CCCC3)CC2)C(=O)N[C@@H]2CCCc3ccccc32)[C@@H]1/C=C/c1cccc(Cl)c1`, the growth in [1] was 72.1%; in test [2] it was 88.9%; in test [3], 57.9%; in test [4], 46.2%; in test [5], 31.4%; in [6] it was 75.5%. Besides, the growth is 35.9% in test [7], 54.9% in [8] and 57.7% in test [9].
Consider `CC[C@]1(O)CC2CN(CCc3c([nH]c4ccccc34)[C@@](C(=O)OC)(c3cc4c(cc3OC)N(C=O)[C@H]3[C@@](O)(C(=O)OC)[C@H](OC(C)=O)[C@]5(CC)C=CCN6CC[C@]43[C@@H]65)C2)C1` (stereo partly drawn), for which the growth is 21.5% in test [1]; 2.28% (active) in test [2]; 59.8% in test [3]; 3.19% (active) in test [4]; 25.4% in [5]; -21.5% (active) in test [6]. The figures for the growth in test [7], in [8] and in test [9] were 16.7%, 16.8% and -61.1% (active), respectively.
For the compound `O=C(O)c1cn(C2CC2)c2cc(N3CCN(Cc4c(O)ccc5ccccc45)CC3)c(F)cc2c1=O`, the growth in [1] was 21.9%; in [2], 6.89% (active); in test [3] it was 22%; in [4], 5.64% (active); in test [5], -8.22% (active); in test [7] it was -21.9% (active). For the same compound, the growth in [8] was 29.5%; in test [9] it was 27.1%.
For the compound `C[C@H]1[C@H](C)CC[C@]2(C(=O)O)CC[C@]3(C)C(=CC[C@@H]4[C@@]5(C)C/C(=C/c6cccnc6)[C@H](O)C(C)(C)[C@@H]5CC[C@]43C)[C@H]12`, the growth in test [1] was 14.3% [100 µM]; in test [2] it was -24.2% [100 µM] (active); in test [3] it was -16.4% [100 µM] (active); in test [4] it was -31.1% [100 µM] (active); in test [5], -3.06% [100 µM] (active); in test [6], -4.55% [100 µM] (active). Moreover, the figures for the growth in test [7], in test [8] and in [9] were 8.85% [100 µM] (active), 1.92% [100 µM] (active) and -80.4% [100 µM] (active), respectively.
As to `CCOC(=O)C(C(C)=O)c1nc2sc3cc(Cl)c(Cl)cc3n2c(=O)c1C#N` (stereo not drawn), the growth is 94.7% in test [1]; 95.3% in [2]; 114% in [3]; 92.7% in [4]; 76.8% in test [5]; 62.9% in test [6]. For the same compound, the figures for the growth in [7], in [8] and in test [9] were 108%, 114% and 108%, respectively.
Regarding `Cc1cc(NN=C(c2ccc(O)cc2)c2ccc(O)cc2)c([N+](=O)[O-])cc1[N+](=O)[O-]`, the growth was 31.9% in [1]; 99.2% in test [2]; 59.1% in test [3]; 27.3% in test [4]; 40% in test [5]; 15.4% in test [6]. The growth in [7] was 11.8%; in test [8] it was -5.42% (active); in test [9], 98.6%.
`CN(C)C(=S)Sc1ccc([N+](=O)[O-])cc1[N+](=O)[O-]`: the growth was 44.4% in test [1]; 49.6% in [2]; 101% in test [3]; -41.6% (active) in test [4]; 0.304% (active) in test [5]; -92.1% (active) in test [6]. For the same compound, the growth is 43.6% in test [7], 63.8% in [8] and -22.7% (active) in test [9].
Take `Cc1ccc(NCCN2CCCCC2)c2c(=O)c3ccccc3sc12`: the growth in test [1] was 43.1%; in [2] it was 57.2%; in test [3], 45.7%; in [5], 29.5%; in test [6], 2.96% (active); in [7] it was 20.2%. In addition, the growth in test [8] is 30.7%; in [9], -41.8% (active).
`C#C[C@]1(O)CC[C@H]2[C@@H]3CC=C4c5nc(Nc6ccc(OC)cc6OC)sc5CC[C@]4(C)[C@H]3CC[C@@]21C`: the growth in test [1] was 34.6%; in test [2], 24.2%; in test [3], 37%; in test [4], 12.4%; in test [5], 10.4%; in [6], 23%. Moreover, the results for the growth in test [7], in [8] and in test [9] were 9.68% (active), -54.7% (active) and -43.2% (active), respectively.
In the case of `COc1cc(C)cc2oc3oc(=O)c(C(=O)c4cc5cc(Br)ccc5o4)cc3c(=O)c12`, the growth in [1] was 107%; in test [2], 96.7%; in [3] it was 97.3%; in test [4], 107%; in [5], 102%; in [6] it was 101%. In addition, the growth in [7] was 102%; in [8], 110%; in test [9], 125%.
With `CC1Cc2c(ncnc2-n2cnc3ccccc32)N(C)c2ccccc21` (stereo not drawn), the growth was 48.5% in test [1]; 58.6% in test [2]; 63.7% in test [3]; 18.7% in test [4]; 36.3% in [5]; 20% in test [6]. Further, the values for the growth in test [7], in [8] and in [9] were 39.3%, 39.2% and 20.9%, respectively.
Turning to `O=C1COCCN1c1ccc(NCc2cn(Cc3ccc(F)cc3)c3ccccc23)cc1`, the growth in test [1] is 58.9%; in [2], -56.5% (active); in test [3], 87.3%; in [4] it was 15.4%; in [5], 68.2%; in test [6], 58.1%. The growth in test [7] was 48.4%; in test [8] it was 67.1%; in test [9], 5.22% (active).
For the compound `Cc1ccc(S(=O)(=O)Oc2ccc([N+](=O)[O-])cc2[N+](=O)[O-])cc1`, the growth in test [1] is 97%; in test [2] it was 68.9%; in test [3], 122%; in test [4], 110%; in test [5] it was 65.3%; in [6], 18.3%. Further, the growth in [7] is 104%; in [8], 47.7%; in test [9] it was 85.8%.
With `COC(=O)C(=Cc1ccccc1[N+](=O)[O-])C(=O)OC`, the growth in [1] is 38.8%; in test [2] it was 97.6%; in test [3] it was 54.9%; in test [4], 41.2%; in test [5], 16.5%; in [6], -3.3% (active). Further, the growth in test [7] is 44.2%; in test [8] it was 41.3%; in test [9] it was 38%.
In the case of `CC(C)CCSC1=CC(=O)c2ccccc2C1=O`, the growth in [1] was 78%; in test [2], 69.6%; in test [3], 79.6%; in test [4], 103%; in test [5] it was -74.5% (active); in test [6], -68.9% (active). Moreover, the growth was 79.7% in test [7], 90.6% in test [8] and 132% in [9].
Turning to `COC(=O)c1cc(O)c2c(c1C(=O)OC)C[C@H]1[C@@H]3CC=C4C[C@@H](O)CC[C@]4(C)[C@H]3CC[C@]21C`, the growth in test [1] was 46%; in [2], 70.6%; in test [3], 66%; in test [4], 64.6%; in [5], 18.6%; in test [6] it was 50%. For the same compound, the growth is 38.5% in test [7], -56.1% (active) in test [8] and 83.1% in [9].
Turning to `O=[N+]([O-])c1ccc(O)c(-c2nc3ccccc3s2)c1`, the growth in test [1] was 47.3%; in [2], 83.7%; in test [3], 90.7%; in test [4], 63.2%; in test [5], -5.6% (active); in test [6], 58.6%. The growth in [7] is 84.2%; in test [8], 73.8%; in [9], 103%.
`O=C(Nc1cc(-c2cccnc2)nc(NCCCN2CCOCC2)n1)c1cc(Br)cc(C(F)(F)F)c1`: the growth in test [1] is 80.9%; in test [2], 73.8%; in test [3], 58.2%; in test [4] it was 56%; in [5] it was 34.6%; in test [6], 60.2%. In addition, the figures for the growth in test [7], in test [8] and in [9] were 67.9%, 51.8% and 1.11% (active), respectively.
Regarding `COc1cccc(-c2[nH]c(=S)ncc2C(=O)c2ccccc2)c1`, the growth in test [1] was 97%; in test [2], 102%; in test [3], 99.9%; in test [4], 91.9%; in test [5], 102%; in test [6], 70.9%. Also, the growth in test [7] is 88.4%; in test [8], 100%; in test [9], 84.7%.

These data come from PubChem BioAssay (NCI).
